Experimental data taken from PubChem BioAssay (NCI).
This is part of a sample that, as a whole, favours compounds with a hit. Of some 83,000 tested, about 20% had one in any assay.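 Values shown are percent growth following 48 h exposure of cells in 96-well plates to a single concentration of compound; below 10 was considered active.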 A number with no mark means an inactive call. Activity calls are given as the source filed them.

What was measured:
Assay in all cases: NCI-60 one-dose screen, 48 h (100 = growth as untreated, 0 = no growth, -100 = all killed)
Details in all cases: 10 µM unless noted
NCI-H23 lung = system: NCI-H23 lung
NCI-H226 lung = system: NCI-H226 lung
NCI-H322M lung = system: NCI-H322M lung
HOP-62 NSCLC = system: HOP-62 NSCLC
NCI-H460 lung = system: NCI-H460 lung
HOP-92 NSCLC = system: HOP-92 NSCLC
NCI-H522 lung = system: NCI-H522 lung
A549/ATCC NSCLC = system: A549/ATCC NSCLC
786-0 renal = system: 786-0 renal
COLO 205 colon = system: COLO 205 colon

Row | Compound | growth (NCI-H23 lung) | growth (NCI-H226 lung) | growth (NCI-H322M lung) | growth (HOP-62 NSCLC) | growth (NCI-H460 lung) | growth (HOP-92 NSCLC) | growth (NCI-H522 lung) | growth (A549/ATCC NSCLC) | growth (786-0 renal) | growth (COLO 205 colon)
1 | O=C1c2ccccc2C2N1CCC1CCc3ccccc3N12 (stereo not given) | 99.5% | 90.2% | 85.4% | 108% | 104% | 73.6% | 84.8% | 99.1% | 99.7% | 112%
2 | C1=C\CCCCN2CC[C@H]3[C@H](CCCC/C=C\CCCN4C[C@@H](CCCCC/1)C[C@@H]3C4)C2 | 79.5% | 110% | 108% | 76.3% | 51.8% | 17.6% | 47.8% | 48.9% | 73.2% | -64.3% (active)
3 | N=C(N)c1ccc(-c2ccc(-c3cc(Cl)cc(Cl)c3)o2)nc1 | 3.49% (active) | 99.5% | -30.9% (active) | -72.7% (active) | -78.8% (active) | 73.3% | -67.4% (active) | -68.8% (active) | -64.9% (active) | -76.6% (active)
4 | O=C(O)c1ccccc1N=Cc1ccccc1 | 98% | 132% | 120% | 100% | 106% | 90.2% | 101% | 102% | 104% | 105%
5 | CNC(=O)c1cc(Oc2ccc(NC(=O)c3nc(S(C)(=O)=O)sc3-c3ccc(F)cc3)cc2)ccn1 | 94.8% | 101% | 28.2% | 94.9% | 84.7% | 138% | 53.4% | 94.8% | 98.3% | 69.1%
6 | CCCCN(CCCC)CCCN=c1nc2c(c(N)n1-c1ccccc1)c(=S)n(-c1ccccc1)c(=S)n2-c1ccccc1 | -56.3% (active) | -82.5% (active) | -57.8% (active) | -99.6% (active) | -95.7% (active) | -66.9% (active) | -54.8% (active) | -38.4% (active) | -100% (active) | -74.1% (active)
7 | C=C(C)c1ccc(/C=N/NC(N)=S)cc1 | 103% | 86.3% | 111% | 77.4% | 99.9% | 131% | 103% | 118% | 11.4% | 120%
8 | O=C(Nc1ccc(Oc2ccc(NC(=O)Nc3ccccc3Cl)cc2)cc1)Nc1ccccc1Cl | 41.8% | 61.9% | 75.7% | 81% | 30.2% | 38% | -10.4% (active) | -3.15% (active) | 78.7% | 49%
9 | O=C(CI)NCCNc1cccc2c(S(=O)(=O)O)cccc12 | 95.1% | 103% | 98% | 107% | 105% | 102% | 107% | 110% | 101% | 105%
10 | O=C(/C=C/c1ccccc1)n1c(-c2ccccc2)nc2ccccc21 | 101% | 101% | 108% | 105% | 103% | 91.6% | 102% | 101% | 100% | 109%
11 | Oc1ccc(Cl)cc1-c1cc(-c2ccccc2Cl)[nH]n1 | 47.8% | 81.8% | 65.1% | 63.3% | 37.1% | 20.6% | 27.4% | 53.1% | 84.7% | 104%
12 | c1ccc(-c2[nH]c3ccccc3c2-c2ccccc2)cc1 | 82% | 91.4% | 82.2% | 90% | 82.5% | 8.71% (active) | 91.8% | 84.5% | 83.9% | 107%
13 | C/C(=N\NC(=S)N1CCCCC1)c1ccccn1 | 30.8% | 7.07% (active) | 4.53% (active) | 21% | -23.9% (active) | -1.04% (active) | 11.5% | 9.13% (active) | 15.5% | -14% (active)
14 | NCCCOc1cc2ccccc2cc1C(=O)NCCCOc1cc2ccccc2cc1C(=O)Nc1ccc(Cl)cc1O | -67.6% (active) | -85.8% (active) | -51.9% (active) | -100% (active) | -72.3% (active) | -75.9% (active) | -65.1% (active) | -75.2% (active) | -82.4% (active) | -54.1% (active)
15 | CNCCCNc1ccnc2cc(Cl)ccc12 | -50.4% (active) | -17.6% (active) | -40.7% (active) | -27.1% (active) | -28.2% (active) | -17.9% (active) | -62.3% (active) | 1.29% (active) | 3.83% (active) | -88.9% (active)
16 | Nc1cccc(S(=O)(=O)c2cccc(N)c2)c1 | 111% | 107% | 124% | 111% | 120% | 97% | 111% | 111% | 108% | 117%
17 | Cc1ccc(-c2cnc3sc4ccc(Cl)cc4n23)cc1 | 89.7% | 74.6% | 93.4% | 80.3% | 104% | 85.6% | 78.1% | 112% | 109% | 96.8%
18 | CCOC(=O)C(=CNc1ccccc1Cl)C(=O)OCC | 103% | 122% | 110% | 94.5% | 103% | 97.2% | 72% | 85.6% | 87.7% | 129%
19 | O=C(OCc1ccc2c(Br)cc(Br)c(O)c2n1)c1cc2ccccc2[nH]1 | -27.4% (active) | -66.5% (active) | 51.6% | 13.7% | -38.7% (active) | -66.4% (active) | -74.2% (active) | 14.5% | -78.2% (active) | -74% (active)
20 | CC1CN(CCCOC(=O)Nc2ccc(Cl)cc2)CCN1C(C)(C)C (stereo not given) | 101% | 96.4% | 96.5% | 112% | 106% | 133% | 97.5% | 103% | 99.3% | 102%
21 | COc1ccc(-c2nc(-c3ccccc3OCc3ccccc3OC)nc(C)c2C(C)=O)cc1 | 74.8% | 81.5% | 94.7% | 91.5% | 80.6% | 71.2% | 78.3% | 79.7% | 91.3% | 86.7%
22 | COCCn1c(Nc2ccc(C(=O)NO)cc2)nc2ccccc21 | 72.8% | 89.6% | 76.5% | 74.8% | 56.7% | 27.7% | 30.9% | 69.2% | 84.4% | 50.7%
23 | CCCCNCC(O)c1cc2c(Cl)cc(Cl)cc2c2cc(C(F)(F)F)ccc12 (stereo not given) | -72.9% (active) | -69.4% (active) | -82.8% (active) | -80.8% (active) | -73.9% (active) | -89.5% (active) | -78.7% (active) | -83.3% (active) | -71.2% (active) | -76.8% (active)
24 | CN1CCN(Cc2ccc(NC(=O)c3cnc(F)c(C#Cc4cnc(N)c5ncccc45)c3)cc2C(F)(F)F)CC1 | 28.3% | -14.2% (active) | 33.7% | 16.6% | 13.1% | -8.06% (active) | 30% | 23.3% | 29.5% | -7.96% (active)
25 | COc1ccc([C@@H]2[C@@H](Oc3ccccc3)C(=O)N2c2cc(OC)c(OC)c(OC)c2)cc1F | 16.5% | 41.5% | 33.4% | 14% | 7.22% (active) | 42% | -26.1% (active) | 13.4% | 5.88% (active) | -41.2% (active)
26 | Cc1cc(C)c2c(n1)sc1c(Nc3ccc(Cl)cc3Cl)ncnc12 | 19% | 36.2% | 43.9% | 2.53% (active) | 9.44% (active) | 36.2% | 30.5% | 26.2% | 10.9% | 23.3%
